# Results as given in PubChem BioAssay AID652048 (National Center for Advancing Translational Sciences (NCATS), 2013).
# “And” between values parts separate entries of the source, which are not always exact repeats. Equal entries are not always repeated. The campaign covered roughly 410,000 compounds. About 2,400 (0.59%) were called active. Cut-off read from the data, not from the text of the source: active = max activation above about 30%; inactive = the rest. Shown is part of a subset that was picked to be rich in actives. Some compounds were tested as several samples or in several runs, with calls that do not always agree.
# Target: D(3) dopamine receptor (Homo sapiens) (UniProt P35462)
# Experiment: qHTS of D3 Dopamine Receptor Agonist: qHTS; note: 0% is about no effect
# Conditions: D3R DiscoveRx beta-arrestin cells, luminescence, 90 min; stronger effect = higher value
# Procedure, shortened: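 Cells at 1500/well, incubated overnight, then treated with pinned compounds (dopamine as control) for 90 min at 37 degrees C. DiscoveRx reagent added for 30 - 60 minutes at room temperature; luminescence read.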
# Sequence of D(3) dopamine receptor (Homo sapiens) (P35462 whole entry, looked up): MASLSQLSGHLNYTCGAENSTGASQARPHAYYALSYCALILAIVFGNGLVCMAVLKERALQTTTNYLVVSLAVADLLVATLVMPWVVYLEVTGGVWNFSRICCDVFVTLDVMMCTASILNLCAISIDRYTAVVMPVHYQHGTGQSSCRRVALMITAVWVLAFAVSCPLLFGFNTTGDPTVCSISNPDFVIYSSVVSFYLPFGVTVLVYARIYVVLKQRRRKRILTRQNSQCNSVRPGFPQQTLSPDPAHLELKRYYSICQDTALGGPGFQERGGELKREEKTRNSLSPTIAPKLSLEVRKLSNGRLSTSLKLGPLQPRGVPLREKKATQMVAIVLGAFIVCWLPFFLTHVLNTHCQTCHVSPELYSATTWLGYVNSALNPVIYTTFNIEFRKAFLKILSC
row,Structure (SMILES),max activation
1,CCNS(=O)(=O)c1cc(-c2nnc(Nc3cccc(C(F)(F)F)c3)c3ccccc23)ccc1C,13.3% (inactive)
2,FCOC(C(F)(F)F)C(F)(F)F,9.08% (inactive)
3,CCCCNc1c(-c2ccc(OC)c(Sc3ccc(OC)cc3)c2)nc2ccc(Cl)cn12,44.7% (active)
4,COc1ccccc1-n1c(=S)[nH]c2c(sc(=S)n2-c2ccc(C)cc2C)c1=O,37.7% (active)
5,O=C(CC[C@H]1O[C@@H](n2ccc(=O)[nH]c2=O)[C@H](O)[C@@H]1O)N[C@H](Cc1ccccc1)C(=O)NCCCN1CCCC1=O,-10.2% (inactive)
6,COc1ccc(-n2cnnc2SCC(=O)Nc2cccc(S(N)(=O)=O)c2)cc1,0.641% (inactive)
7,Cc1ccc(OCCSc2nc(-c3cccs3)nc3cc(=O)[nH]n23)cc1Cl,6.63% (inactive)
8,COc1ccc(-c2nc3cnccn3c2NC2CCCCC2)cc1-c1cccc(Cl)c1,7.25% (inactive) and 47.9% (active)
9,COc1ccc(-c2csc(-c3c(N)c(C(=O)c4ccc(OC)c(OC)c4)n4ccccc34)n2)cc1,4.7% (inactive)
10,O=C(Nc1ncccc1O)c1ccc(S(=O)(=O)N2CCCC2)cc1,1.73% (inactive)
11,COc1cc2c(cc1OC)CC(=O)N(CCCN(C)C[C@H]1Cc3cc(OC)c(OC)cc31)CC2,-16.3% (inactive)
12,COc1ccc(/C=C/C(=O)c2cc(Br)ccc(=O)c2O)cc1,-1.59% (inactive)
13,Cc1oc2c(C)c3oc(=O)c(CC(=O)N[C@@H](CC(C)C)C(=O)N[C@@H](Cc4ccccc4)C(=O)O)c(C)c3cc2c1C,11.4% (inactive)
14,O=S(=O)(c1ccc(OCC(O)CN2CCN(c3ccccc3Cl)CC2)cc1)N1CCOCC1 (stereo not drawn),7.66% (inactive)
15,O=C(CCCCn1c(=O)c2ccccc2n(CC(=O)Nc2cccc(C(F)(F)F)c2)c1=O)NCc1ccc2c(c1)OCO2,6.91% (inactive)
16,Cc1cccc(NC(=O)Cn2c(=O)n(CCC(C)C)c(=O)c3cccnc32)c1,-14.3% (inactive)
17,COc1cccc(C(=O)Nc2c3c(nn2-c2cccc(C)c2C)CS(=O)(=O)C3)c1OC,-20.8% (inactive)
18,CCOC(=O)c1cc(-c2ccccc2C)n(Cc2cc(C)no2)n1,59.5% (active)
19,CC(=O)Nc1ccc(NC(=O)C2CCCN(S(=O)(=O)c3ccc4c(c3)CCCC(=O)N4)C2)cc1 (stereo not drawn),6.84% (inactive)
20,CCOc1ccc(OCC)c(-c2c(=O)n(OCc3ccc(Cl)cc3)c3ccccc3[n+]2[O-])c1,39.5% (active)
21,CC(C)(C)OC(=O)N1CCC(c2c(C(=O)NCCc3ccsc3)cnn2-c2ccc(F)cc2F)CC1,6.51% (inactive)
22,CCN1CCN(C(=O)N[C@@H](C(=O)N[C@@H]2C(=O)N3[C@@H]2SC(C)(C)[C@H]3C(=O)O)c2ccccc2)C(=O)C1=O,-1.19% (inactive)
23,CCn1c(C)c(C)c2cc(C(=O)N3CCN(c4cccc(C)c4C)CC3)ccc21,5.02% (inactive) and 95.9% (active)
24,CCOC(=O)c1cc(-c2sc(NC(=O)c3ccccc3)nc2C)n(Cc2ccccc2)n1,8.04% (inactive)
25,CCN1CCN(C(=O)c2ccc(CN(c3ccc(C)c(C)c3)S(C)(=O)=O)cc2)CC1,-12.8% (inactive)
26,Cc1ccc(C(=O)Nc2ccc(OCc3cc(=O)n4c5c(sc4n3)CCCC5)cc2)cc1,-4.47% (inactive)
27,Cc1cc2nc(-c3ccc(NC(=O)c4cc5ccccc5o4)cc3)oc2cc1C,2.05% (inactive)

row,Structure (SMILES),max activation
1,CCCc1ccc(-c2c(C)sc(NC(=O)c3ccnn3C)c2C#N)cc1,57.1% (active)
2,Cc1cc(C(=O)Nc2cccc(C(F)(F)F)c2)c2c(C)nn(-c3cccc(F)c3)c2n1,8.25% (inactive)
3,O=C(Cn1c(-c2cccs2)cc2ccccc21)NCCc1ccc(Cl)cc1,-7.79% (inactive)
4,Cc1ccc(CSc2nc3cccnc3n2Cc2ccc(C(=O)NC3CC3)cc2)cc1,2.04% (inactive)
5,COc1cccc2cc(-c3nc(Cl)c4c5c(sc4n3)CC(C)CC5)c(=O)oc12 (stereo not drawn),8.91% (inactive)
6,CCCCN(CC)CCCNC(=O)c1nn(C)c2c1CS(=O)(=O)c1ccccc1-2,31.8% (active)
7,CCOc1ccccc1N(CC)C(=O)c1cc2ccc3cccnc3c2[nH]1,8.81% (inactive)
8,COc1ccc(OC)c(CN2CCN(C(=O)CNC(=O)c3cc(C)cc(C)c3)CC2)c1,48.9% (active)
9,CC1(C)[C@@H]2CC[C@@]1(C)[C@H](OC(=O)CSC#N)C2,-0.173% (inactive)
10,CCCCNc1c(-c2cccc(Sc3ccc(OC)cc3)c2)nc2ccccn12,13.9% (inactive)
11,CC(=O)OC[C@H]1O[C@@H](O[C@H]2[C@H](O)[C@@H](OC(=O)c3ccccc3C(=O)O)[C@H](O)O[C@@H]2COC(C)=O)[C@H](O)[C@@H](OC(=O)c2ccccc2C(=O)O)[C@@H]1O,2.74% (inactive)
12,COc1ccc(N2CCN(C(=O)CSCc3nc(-c4ccccc4Cl)oc3C)CC2)cc1,13.9% (inactive)
13,CCC(=O)N1N=C(c2ccc(OC)cc2)CC1c1cn(-c2ccccc2)nc1-c1cccs1 (stereo not drawn),-10.2% (inactive)
14,Cc1ccc(NC(=O)c2nc(S(=O)(=O)Cc3cccc(C)c3)ncc2Cl)cc1,-23.7% (inactive)
15,COc1cc(CNCCSc2nnnn2C)ccc1OCc1ccc(Cl)cc1Cl,-19% (inactive)
16,N#C/C(=C\c1cccc(F)c1)c1nc(-c2cc3c(ccc4ccccc43)oc2=O)cs1,4.13% (inactive)
17,C[C@H](NC(=O)c1nc[nH]c1C(=O)NCC(=O)OC(C)(C)C)C(=O)OCc1ccccc1,48.3% (active)
18,Brc1cccc(-c2nnn3c2nc(NC2CCCCC2)c2ccccc23)c1,-2.96% (inactive)
19,CCC(=O)N1c2ccccc2CC1C(=O)N1CCN(c2ccccc2)CC1 (stereo not drawn),0.179% (inactive)
20,CCN=C1S/C(=C\c2cc(Br)ccc2OCC(=O)OCC)C(=O)N1CC,5.26% (inactive)
21,O=C(CSc1nnc(Cn2cnc3ccccc32)o1)c1ccccc1,2.49% (inactive)
22,O=C(c1ccco1)N1CCN(C(=O)c2ccc(COc3ccc(F)cc3)o2)CC1,1.73% (inactive)
23,Cc1ccc(CN2CCC(CNC(=O)c3cnn(-c4ccccc4Cl)c3C3CCN(C(=O)OC(C)(C)C)CC3)CC2)cc1,-13.6% (inactive)
24,O=S(=O)(NCCS(=O)(=O)N1CCN(c2ccccc2)CC1)c1ccc(Cl)cc1,0.296% (inactive)
25,O=C1N(Cc2ccccc2)c2ccc(Cl)cc2C1(O)c1c[nH]c2ccccc12 (stereo not drawn),8.47% (inactive)
26,CCc1ccc(S(=O)(=O)c2nnn3c2nc(N2CCN(CC)CC2)c2sccc23)cc1,5.12% (inactive)
